Bioassay records (PubChem BioAssay)
TRHR enhancer: qHTS for Small Molecule Agonists and Allosteric Enhancers of Human TRH Receptor: Primary Screen for Enhancers; Thyrotropin-releasing hormone receptor (Homo sapiens), P34981; TRHR cells, fluo-8 calcium fluorescence, EC20 TRH enhancement; enhancement, % at 2 µM; 0.66% of 360,000 active; AID 493056, 2011; in the data active means enhancement above about 30%; further: 0% is about no effect
Target sequence (P34981 whole entry, looked up): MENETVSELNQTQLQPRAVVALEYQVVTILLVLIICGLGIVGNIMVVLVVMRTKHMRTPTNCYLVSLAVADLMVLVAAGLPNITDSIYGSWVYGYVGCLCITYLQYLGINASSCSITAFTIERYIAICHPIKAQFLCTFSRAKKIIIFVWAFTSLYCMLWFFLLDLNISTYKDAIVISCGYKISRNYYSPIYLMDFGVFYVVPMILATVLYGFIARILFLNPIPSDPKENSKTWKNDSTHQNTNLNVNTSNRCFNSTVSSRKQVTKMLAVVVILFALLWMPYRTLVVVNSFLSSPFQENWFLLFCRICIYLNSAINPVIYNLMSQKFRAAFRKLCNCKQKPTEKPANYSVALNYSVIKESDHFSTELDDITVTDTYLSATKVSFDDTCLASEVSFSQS
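TRHR-expressing cells loaded with fluo-8 calcium dye were read kinetically (ex 480/em 530) during compound addition, then stimulated with an EC20 of TRH (10 nM final). Enhancement of the Gq-mediated intracellular calcium response was scored.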
TRPV1 PAM: HTS Assay for Compounds that Act as Potentiators of the Vanilloid Receptor 1. Transient receptor potential cation channel subfamily V member 1 (Homo sapiens), Q8NER1. TRPV1-expressing cells, Fluo-8 calcium influx, capsaicin EC20 potentiation. potentiation, % at 8.33 µM. 0.02% of 320,000 active. AID 540277, 2011; in the data active means potentiation above about 80%; inconclusive means between about 30% and that limit; further: 0% is about no effect
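Fluo-8 calcium influx in TRPV1-expressing cells, kinetic read (ex 480/em 520 nm). Compound added and read 3 min for agonist activity, followed by capsaicin at EC20 final and 2 min further read for enhancement.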
TRHR ag: qHTS for Small Molecule Agonists and Allosteric Enhancers of Human TRH Receptor: Primary Screen for Agonists; Thyrotropin-releasing hormone receptor (Homo sapiens), P34981; TRHR cells, calcium flux fluo-8, FDSS agonist mode; activation, % at 2 µM; 0.18% of 360,000 active; AID 493084, 2011; in the data active means activation above about 30%; further: 0% is about no effect
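Fluo-8-loaded TRHR cells; 10 s baseline, compound added, kinetic Ca2+ fluorescence read 1/s, agonist mode.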
TRPV1 agonist: HTS Assay for Compounds that Act as Agonists of the Vanilloid Receptor 1 | activation, % at 8.33 µM | 0.19% of 320,000 active | TRPV1-expressing cells, Fluo-8 calcium influx, agonist mode | Transient receptor potential cation channel subfamily V member 1 (Homo sapiens), Q8NER1; in the data active means activation above about 80%; inconclusive means between about 30% and that limit; further: 0% is about no effect
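TRPV1-expressing cells were cultured overnight at 35.5C and loaded with Fluo-8 calcium dye for 40 to 90 min at room temperature. After a 10 s baseline, compound was added and calcium influx was read kinetically for 3 min (ex 480/em 520 nm).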
TRPML1 ag: qHTS for Agonists of the Human Mucolipin Transient Receptor Potential 1 (TRPML1); Mucolipin-1 (Homo sapiens), Q9GZU1; TRPML1-expressing cells, Ca2+ dye fluorescence, FDSS; activation, % (no concentration beside the values); 0.12% of 410,000 active; AID 624414, 2012; in the data active means activation above about 50%; inconclusive means mostly about 30% to 49%; further: 0% is about no effect
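Tet-induced TRPML1-DL cells, 1,500 per well, cultured overnight, were loaded with a no-wash Ca2+ dye for 45–90 min. Calcium fluorescence was recorded on the FDSS for 110 s after compound addition, before the EC80 agonist (4 uM 54-4) was added.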
TRPML1 inh: qHTS for Inhibitors of the Human Mucolipin Transient Receptor Potential 1 (TRPML1) | 0.02% of 390,000 active | Mucolipin-1 (Homo sapiens), Q9GZU1 | TRPML1-inducible cells, Ca2+ dye fluorescence, FDSS; stronger effect = lower value; inhibition of EC80 agonist-evoked calcium signal | activity change, negative = inhibition, % (concentration not given with the values); in the data active means activity change below about -50%; inconclusive means between about -30% and that limit;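 further: stimulus is agonist 54-4 at its EC80 concentration; on the % scale 0 is the no-effect control and ±100 the full control effect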
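TRPML1-DL cells, Tet-induced overnight (~16 h, 37 °C) at 1,500 cells/well, were loaded with Ca8 no-wash dye plus quencher for 45-90 min at room temperature. Compounds were pinned during FDSS kinetic reading; agonist 54-4 at EC80 (4 uM final) then added.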
Starred values were filed as active, the others as inactive; ? = inconclusive; . = not tested or not shown. An excerpt weighted towards active compounds, which were near 0.96% of everything screened.

SMILES	TRHR enhancer	TRPV1 PAM	TRHR ag	TRPV1 agonist	TRPML1 ag	TRPML1 inh
CC(C)(CCl)C(=O)Nc1ccc(OC(F)(F)F)cc1	-5	-22	0	17	-1	16
O=C(C1=C[C@@H](c2ccccc2)C[C@@H](OCc2ccc(CO)cc2)O1)N1CCCCCCC1	-6	-27	1	88*	1	4
O=C(N/N=C/C=C\c1ccccc1)c1cnccn1	7	-20	0	19	0	12
Cc1nc2c(c(=O)c3ccccc3n2C)c(=O)n1C1CCCCCC1	-6	-19	33*	20	?	8
COc1ccc(CCN2C(=O)c3[nH]nc(-c4ccccc4O)c3C2c2ccc(OC)c(OC)c2)cc1 (stereo not given)	31*	.	0	.	3	3
CCCCNc1ccc2c3c(cccc13)C(=O)N(CCCC)C2=O	-14	-5	286*	92*	110*	-22
CCCN1CNc2c(c(=O)[nH]c(=S)n2CCc2ccc(C)cc2)C1	.	.	.	.	0	.
O=C(COC(=O)c1cnccn1)Nc1ncc(Cl)cc1Cl	-3	1	0	-3	2	-13
Cc1ccc2nc(NC(=O)c3ccc4c(c3)OCO4)sc2c1	-3	3	1	82*	0	6
CCCn1c(=O)c(F)cn(Cc2ccc(OC)c([N+](=O)[O-])c2)c1=O	.	.	.	.	-1	40
COc1ccc(C(=O)COc2ncnc3cc(Cl)ccc23)cc1	36*	-8	-1	7	8	66
CCOc1ccc(C2CC(=O)NC(NC(=O)c3ccc(C)cc3)=N2)cc1 (stereo not given)	35*	.	-1	.	3	18
CC(C)(C)c1cc(C(=O)NNC(=O)c2ccc(Cl)cc2)no1	1	-26	-1	82*	0	-6
Cc1cccc(C)c1NC(=O)CN(C)C(C)C(=O)Nc1ccccc1-c1ccccc1 (stereo not given)	-4	?	1	-2	0	-6
CC(Cl)OC(=O)Nc1cccc2cccnc12 (stereo not given)	-4	0	1	3	1	7
CC(=O)Nc1cccc(C(=O)OCC(=O)NC(=O)C2CCCCC2)c1	.	.	.	.	-1	.
COCCN(CC(=O)Nc1cccc(C)c1C)C(=O)c1ccc2ccccc2n1	32*	13	0	5	0	-13
Oc1ccccc1-c1nc(NC2CCCC2)c2ccccc2n1	31*	3	-1	-3	.	.
Cc1ccc(OCCN2CCCC2)cc1	33*	0	0	2	0	-5
O=C(CNC(=O)c1ccc2ccccc2c1)OC(C(=O)Nc1cc(C(F)(F)F)ccc1Cl)c1ccccc1 (stereo not given)	-11	.	3	.	.	.
COc1cccc(/C=N/NC(=O)CC(=O)NCCc2ccccc2)c1OC	33*	26	0	0	0	10
CCN1C(=O)c2cccc3c(N)ccc(c23)C1=O	60*	6	284*	198*	0	1
CCOC(=O)[C@@H](C)N(C(=O)OC(C)(C)C)S(=O)(=O)N(Cc1ccccc1)[C@@H](C(=O)OC)C(C)C	.	.	.	.	57*	.
CC1=C(C(=O)N2CCN(c3ccc(Cl)cc3)CC2)C2(CCC(C)CC2)OC1=O (stereo not given)	50*	.	-1	.	3	75
CCc1ccc(NC(=O)CNCc2ccc(OC)c(OC)c2)cc1	-4	-17	0	85*	0	27
SMILES	TRHR enhancer	TRPV1 PAM	TRHR ag	TRPV1 agonist	TRPML1 ag	TRPML1 inh
CC(OC(=O)/C(C#N)=C/c1ccc(N(C)C)cc1)C(=O)N(C)c1ccccc1 (stereo not given)	24	-15	49*	?	?	-19
CN1CCSc2ccc(C(=O)Nc3cccc(F)c3)cc21	-5	20	-1	?	1	?
O=C1C2C(c3ccccc3)C=CC(c3ccccc3)C2C(=O)N1C1CCCCC1 (stereo not given)	35*	-2	0	0	0	-7
CC(=O)N1CCN(/[N+]([O-])=N/Oc2ccc([N+](=O)[O-])cc2[N+](=O)[O-])CC1	.	.	.	.	2	28
CCOC(=O)C(NCCc1ccccc1)(NC(=O)CC)C(F)(F)F (stereo not given)	-9	-4	0	2	0	5
Cc1ccc(C)c(NC(=O)CN(C)C(=O)c2ccc(-c3cccc(C(F)(F)F)c3)o2)c1	37*	-11	0	28	0	-4
COc1ccc(CCNC(=O)c2cnn3c2NC(=C2CC2)C=C3C(F)F)cc1OC	.	.	.	.	-1	.
O=C(Nc1ccc(F)cc1)c1cc2ccccc2o1	-1	-9	0	98*	.	.
CCOC(=O)c1ccc(NC(=S)NC(=O)c2cncc(Br)c2)cc1	8	13	-1	-3	-1	-6
CC[N+](C)(C)c1ccc(/C=C/c2ccncc2)cc1	.	.	.	.	7	.
Cc1cc2c(NC(=O)Nc3ccc(C(C)(C)C)cc3)cccc2nn1	8	-6	0	114*	0	12
CCCCn1cnc2c(=O)[nH]c(N)nc21	.	.	.	.	0	.
C=CCC1NS(=O)(=O)OC2CCCC12 (stereo not given)	37*	-8	0	2	0	-3
COc1ccc(CN2CCN(CCCc3ccccc3)CC2)c(OC)c1	55*	-1	0	-1	.	.
O=C1/C(=C\c2cc(Cl)c(O)c(Cl)c2)SC(=S)N1Cc1ccccc1	3	9	188*	1	109*	-11
O=C(Nc1cccnc1Cl)c1cnn2c1NC(=C1CC1)C=C2C(F)F	.	.	.	.	0	.
COc1cc2nc(N3CCCCC3)nc(NC3CCN(C)CC3)c2cc1OC	.	.	.	.	0	.
Cc1ccnc2nc(C(=O)OCC(=O)Nc3ccc4c(c3)OCCO4)nn12	.	.	.	.	0	6
Cc1cc(C)nc(N2CCCC(C(=O)NCc3cccs3)C2)n1 (stereo not given)	30*	3	-1	15	3	26
CCc1ccc(NC(=O)c2ccc3ncsc3c2)cc1	-8	-3	-1	86*	.	.
COc1cccc(NC(=O)CCC(=O)Nc2cccc(OC)c2)c1	2	-1	0	3	0	-7
Cc1nc([N+](=O)[O-])cn1CC(O)c1ccc2c(c1)OCCCO2 (stereo not given)	.	.	.	.	0	.
CC(C)(C)n1ncc2c(=O)n(Cc3ccc([S+](=O)([O-])N4CCOCC4)cc3)cnc21	.	.	.	.	0	-3
